This is one part of a sample in which hits are shown more often than they occur.
ER stress surv: protection against thapsigargin ER stress killing – CSM14.1 cells, ATP luminescence, primary screen | CSM14.1 thapsigargin ER stress survival | hit rate 0.33% among 48,000 | relative survival (cellular ATP), % at 15 µg/mL (by protocol) | AID 1010, 2008;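 active = survival measured by cellular ATP above 50% at 15 µg/ml in the first screen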;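 also: cell death triggered by about 15 µM thapsigargin; ATP read 24 h after thapsigargin was added; plate controls were thapsigargin with DMSO for no effect and DMSO without thapsigargin for full effect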
* marks the source's active call; other numbers are inactive results.

SMILES	ER stress surv
CCOc1ccc(C(=O)Nc2ccc(Cl)c(-c3nc4ccccc4[nH]3)c2)cc1Cl	65*
COC(=O)c1c(N)c(C#N)c(C)n1Cc1ccccc1	-1
COC(=O)c1c(NC(=O)c2cccc([N+](=O)[O-])c2)sc2c1C(C(=O)OC)CC2 (stereo not given)	-2
CCC(=O)N1c2ccccc2NC2=C(C(=O)CC(c3ccccc3)C2)C1c1cccc(Br)c1 (stereo not given)	1
Cc1ccc(CN2C(=O)C(C)(C)N(C(=O)c3cccc([N+](=O)[O-])c3)c3ccccc32)c(C)c1	1
Cc1ccc(C(=O)N/C(=C/c2cccs2)c2nc3ccccc3[nH]2)cc1	62*
Cc1ccc(C2Nc3ccccc3NC3=C2C(=O)CC(c2ccc(Cl)cc2)C3)cc1 (stereo not given)	4
COc1ccc(C2CC(=O)C3=C(C2)Nc2ccccc2NC3c2ccc(Br)s2)cc1 (stereo not given)	85*
O=C1CCCC2=C1C(c1cccnc1)Nc1ccc(C(=O)c3ccccc3)cc1N2 (stereo not given)	9
CC(C)(C)NC(=O)c1cc(NC(=O)c2cccs2)cc(NC(=O)c2cccs2)c1	4
CCOc1ccccc1NC(=O)c1c(NC(=O)c2ccc(C)cc2)sc2c1CCCC2	6
O=C(c1cccc(C(=O)N2CCN(c3cccc(Cl)c3)CC2)c1)N1CCN(c2cccc(Cl)c2)CC1	99*
O=Cc1cc(Cl)c(OCc2ccccc2Cl)c(Cl)c1	0
CC1CC(Nc2ccccc2)c2ccccc2N1C(=O)c1ccccc1 (stereo not given)	0
Cc1ccc(OCC(=O)Nc2ccc(Nc3ccccc3)cc2)c(Br)c1	2
CCN1C(=O)/C(=C\c2cccc(OCc3cccc4ccccc34)c2)SC1=S	7
COc1cc(C(=O)N2CCN(Cc3cccc(Oc4ccccc4)c3)CC2)cc(OC)c1OC	45
O=C(Nc1ccc(O)c(-c2nc3ccccc3s2)c1)c1cc([N+](=O)[O-])ccc1Cl	60*
O=C(NCC1CCCO1)/C(=C/c1ccc(-c2ccccc2Cl)o1)NC(=O)c1ccccc1 (stereo not given)	87*
CCOc1cc(/C=C2\C(=O)NC(=O)N(c3ccc(C)cc3)C2=O)c(Br)cc1OC	3
O=C(Nc1nc(-c2cccc([N+](=O)[O-])c2)cs1)c1ccc(S(=O)(=O)N2CCCC2)cc1	-6
CC1CC(Nc2ccccc2)c2ccccc2N1C(=O)c1cccc(Br)c1 (stereo not given)	6
O=C(Nc1ccccc1)C1(S(=O)(=O)c2ccccc2)CC1	3
CCc1ccc(-n2c(C)cc(/C=N/NC(=O)c3ccncc3)c2C)cc1	31
Cc1ccc(C)c(OCC(O)CN2CCN(Cc3ccccc3)CC2)c1 (stereo not given)	-7
SMILES	ER stress surv
COc1ccc(C2CC(=O)C3=C(C2)Nc2ccccc2NC3c2cc3c(cc2Cl)OCO3)cc1 (stereo not given)	7
CCC(=O)N1c2ccccc2NC2=C(C(=O)CC(c3ccccc3)C2)C1c1ccc(F)cc1 (stereo not given)	106*
Cc1ccc(N(Cc2ccc(C(=O)Nc3cccnc3)cc2)S(C)(=O)=O)cc1C	9
COc1ccc(C2CC(=O)C3=C(C2)Nc2ccccc2NC3c2c(Cl)cccc2Cl)cc1 (stereo not given)	2
CCOc1ccc(NC(=O)/C=C\C(=O)O)cc1	-10
Cc1cc(NC(=O)c2ccc(-c3ccc(Br)cc3)o2)ccc1NC(=O)c1ccco1	-8
COc1ccc(C(=O)NCCOc2ccccc2OC)cc1OC	-3
Cc1ccc(Cl)cc1NC(=O)CSC(N)=O	8
Cn1cc(/C=C/c2nc3ccccc3c(=O)n2-c2ccc([N+](=O)[O-])cc2)c2ccccc21	6
COc1ccc(CNc2ccc(C)c(C)c2)c(OC)c1C	-4
O=C(Cc1ccc(Cl)cc1)Nc1ccc2c(c1)OCCO2	3
CSCCOC(=O)C1=C(C)NC(=O)NC1c1ccc([N+](=O)[O-])cc1 (stereo not given)	3
O=C1CCCC2=C1C(c1ccc([N+](=O)[O-])cc1)Nc1ccc(C(=O)c3ccccc3)cc1N2 (stereo not given)	121*
COc1ccccc1C(NC(=O)Cc1ccccc1)c1ccc2cccnc2c1O (stereo not given)	13
O=C1CCCC2=C1C(c1ccc(Br)cc1)Nc1ccc(C(=O)c3ccccc3)cc1N2 (stereo not given)	66*
O=C(/C=C/c1ccco1)NC(=S)NCc1ccccc1	5
O=C1CCCC2=C1C(c1ccc(F)cc1)Nc1ccc(C(=O)c3ccccc3)cc1N2 (stereo not given)	4
COC(=O)c1ccc(NC(=O)c2ccc(OCC(C)C)cc2)cc1	-8
CCC(=O)N1c2ccccc2NC2=C(C(=O)CC(C)(C)C2)C1c1ccc(N(CC)CC)cc1 (stereo not given)	53*
Cc1ccc(C(=O)NC(Nc2ccc(F)cc2)C(Cl)(Cl)Cl)cc1 (stereo not given)	1
O=C1CC(c2ccccc2)CC2=C1C(c1ccc(F)cc1)Nc1ccccc1N2 (stereo not given)	8
COc1cc(/C=C2\C(=O)NC(=S)N(c3ccccc3)C2=O)c([N+](=O)[O-])cc1OC	10
Cc1cccc(-n2c(SCC(=O)c3ccccc3)nc3ccccc3c2=O)c1	5
CCc1ccccc1N(CC(=O)Nc1cccc(Br)c1)S(C)(=O)=O	0
O=C1CC(c2ccccc2)CC2=C1C(c1ccccc1Cl)Nc1ccccc1N2 (stereo not given)	-5
SMILES	ER stress surv
CCOC(=O)c1c(C)nc(-c2ccccc2)nc1NC(=O)CC	6
COC(=O)C1C(=O)CC(C)(O)C(C(=O)OC)C1c1ccc(Br)cc1 (stereo not given)	7
COc1ccc(OC)c(NC(=O)c2cccc(F)c2)c1	5
CCN(CC)c1ccc(Nc2nc(-c3c(C)nc4sccn34)cs2)cc1	24
COc1ccc(C2CC(=O)C3=C(C2)Nc2ccccc2NC3c2cccnc2)cc1OC (stereo not given)	2
COc1cc(OC)c(OC)cc1CN1CCN(S(C)(=O)=O)CC1	-1
CCC(C)NC(=O)c1ccc(CN(c2ccc(C)c(C)c2)S(C)(=O)=O)cc1 (stereo not given)	0
COc1ccc(C2CC(=O)C3=C(C2)Nc2ccccc2NC3c2c(F)cccc2F)cc1 (stereo not given)	5
CCOc1ccc(-c2nnc(-c3ccc4c(c3)OCO4)o2)cc1	8
CC(C)OP(=O)(OC(C)C)C(Nc1cccc(N)c1)c1cccc(N)c1 (stereo not given)	81*
COc1ccc(N2C(=O)c3ccccc3NC2c2ccc(OC)c(CN3C(=O)c4ccccc4C3=O)c2)cc1 (stereo not given)	10
Cc1c(-c2cccs2)nc2ccccc2c1C(=O)O	-3
CN(c1ccc(C(=O)Nc2cc(Cl)ccc2Cl)cc1)S(=O)(=O)c1ccccc1	6
Cc1cc(=O)[nH]c(Nc2nc(C)c3cccc(C)c3n2)n1	14
CS/C(N)=N/N=C/c1cc(C)ccc1O	-12
COc1ccc(C(C)=O)cc1N1C(=O)C2C3C=CC(C3=C(c3ccccc3)c3ccccc3)C2C1=O (stereo not given)	77*
COc1ccc(C(=O)CSc2nnc(Sc3nc4ccccc4[nH]3)o2)cc1	2
O=C(CCNC(=O)/C(=C\c1ccccc1)NC(=O)c1ccco1)OCc1ccccc1	8
CCOc1ccc(C(=O)Nc2cc(Cl)cc(Cl)c2)cc1Cl	6
O=C1CC(c2ccccc2)CC2=C1C(c1cccnc1)Nc1ccc(C(=O)c3ccccc3)cc1N2 (stereo not given)	102*
COc1ccc(C2Nc3ccccc3NC3=C2C(=O)CC(C)(C)C3)cc1COc1ccc(F)cc1 (stereo not given)	61*
COc1cc(CN2CCN(C3CCCC3)CC2)cc(OC)c1OC	-1
CCc1cc2c(N3CCN(Cc4ccc(Cl)cc4Cl)CC3)ncnc2s1	98*
CCc1cc2c(N3CCCCC3)ncnc2s1	-1
